This note sets out measurements from PubChem BioAssay AID1694 (National Center for Advancing Translational Sciences (NCATS), 2009).

Results filed as inconclusive are left out. A number with no mark means an inactive call. The call rests on the fitted dose curve; in most records, active means well fitted curve in the direction sought with a large enough effect; inconclusive means small, poorly fitted or top-dose-only effect, or another doubt; inactive means no such curve, though single readings can be large or run the other way.

This assay in a line: Confirmation Concentration-Response Assay for Inhibitors of Tau Fibril Formation, Total Fluorescence Counterscreen for Fluorescence Polarization. The settings on record: Alexa594-tau K18 total fluorescence counterscreen, interference, tau K18 with P301L mutation; series mostly up to 100 µM; fluorescence change, negative = quenching: at the top concentration. The text has this: NIH Molecular Libraries Probe Production Network [MLPCN] NIH Chemical Genomics Center [NCGC] MLPCN Grant: X01 MH083262-01 Assay Provider: Carlo Ballatore, University of Pennsylvania NCGC Assay Overview: The microtubule-associated protein tau is an abundant protein in the axons of neurons that stabilizes microtubules. With its ability to modulate microtubule dynamics, tau contributes directly or indirectly, to key structural and regulatory cellular functions. Particularly important is the influence tau exerts on axonal transport, which allows signaling molecules, trophic factors and other essential cellular constituents to travel along the axons. Under pathological conditions, tau becomes sequestered into insoluble aggregates called neurofibrillary tangles. This phenomenon is believed to have pathological consequences by promoting axonal transport deficits that ultimately lead to synaptic dysfunction and neuronal loss. To identify inhibitors of tau aggregation, a heparin-induced tau fibril formation assay was used that employed a recombinantly expressed fragment of tau, K18 (Q242-E372), bearing a P301L mutation (Gustke et al. 1994; Hong et al. 1998). […] Total fluorescence (555 nm excitation and 632 nm emission) was measured to identify fluorescent or absorbent compounds at this wavelength. Such compounds may be artifacts that interfere with the Alexa 594 Tau fluorescence polarization assay. Gustke, N., B. Trinczek, et al. (1994). "Domains of tau protein and interactions with microtubules." Biochemistry 33(32): 9511-22. Hong, M., V. Zhukareva, et al. (1998). "Mutation-specific functional impairments in distinct tau isoforms of hereditary FTDP-17." Science 282(5395): 1914-7. Li, W. and V. M. Lee (2006). "Characterization of two VQIXXK motifs for tau fibrillization in vitro." Biochemistry 45(51): 15692-701. von Bergen, M., S. Barghorn, et al. (2001). "Mutations of tau protein in frontotemporal dementia promote aggregation of paired helical filaments by enhancing local beta-structure." J Biol Chem 276(51): 48165-74.
For screening, 2 uL/well human K18 P301L (15 uM unlabeled and 0.24 uM Alexa 594-labeled tau final concentrations) in reagent buffer (100 mM sodium acetate pH 7) was dispensed into black solid 1536-well plates (Grenier) using a solenoid-based dispenser. Following transfer of 23 nL compound or DMSO vehicle by a pin tool, 2 uL/well heparin (20 uM final concentration) in reagent buffer was added and the plate centrifuged 15 s at 1000 RPM. Plates were incubated 6 hr at 37 C and then 1 uL/well ThT (30 uM final concentration) was added. After a 1 hr ambient incubation, the plates were read by an Envision (Perkin Elmer) to monitor Alexa 594 FP (555 nm excitation and 632 nm emission). Keywords: NIH Roadmap, MLPCN, MLI, MLSMR, NCGC, qHTS, tau, tauopathies, Alzheimer's disease, fibril, neurodegeneration, aggregation
A general note: The purpose of a counterscreen is to sort out artefacts and off-target activity.
Take `Cc1nc2ccccc2oc1=O`: the “fluorescence change, negative = quenching” value (“fluorescence change” below) is 11.2%.

Take `CCOC(=O)c1nn(-c2ccc(C)c(C)c2)c(=O)c2c(N)scc12`: the “fluorescence change” value is -15.5% [at 57.1 µM].

As for `Cc1ccc(S(=O)(=O)N(C)c2nc3ccccc3[nH]c2=S)cc1`, the “fluorescence change” value was 7.27%.

In the case of `CN(c1ccccc1)S(=O)(=O)c1nnc(NC(=O)COc2ccccc2)s1`, the “fluorescence change” value is -11.1%.

`CC(=O)Nc1sc(C)c2cnn(-c3ccccc3)c(=O)c12`: the “fluorescence change” value is 4.58% [at 57.1 µM].

Turning to `COc1c(Cl)cccc1NC(=O)c1c(NC(=O)Cc2ccccc2)sc2c1CCCC2`, the “fluorescence change” value was -3.36% [at 57.1 µM].

Consider `CCOC(=O)c1ccc(S(=O)(=O)Nc2nc3cc(S(=O)(=O)NC4=NCCCCC4)ccc3s2)cc1`, for which the “fluorescence change” value was 2.36%.

With `CCOC(=O)c1nn(-c2ccccc2F)c(=O)c2c(N)scc12`, the “fluorescence change” value is -6.67% [at 57.1 µM].

On to `CCOC(=O)c1nn(-c2ccccc2)c(=O)c(C#N)c1C`, for which the “fluorescence change” value was 4.66% [at 57.1 µM].

Consider `O=C(CSc1nc2scc(-c3ccco3)c2c(=O)n1-c1ccccc1)N1CCOCC1`, for which the “fluorescence change” value is -2.9% [at 57.1 µM].

As to `CCn1c(CSc2nccn2C)nc2cc(C(=O)O)ccc21`, the “fluorescence change” value is 35.7%.

`COc1cccc(/C=C2/SC(=S)N(CC(=O)Nc3nnc(C)s3)C2=O)c1`: the “fluorescence change” value is -9.01% [at 57.1 µM].

As to `Cc1[nH]c(=O)c(C#N)cc1-c1ccncc1`, the “fluorescence change” value is 2.45%.

`Cc1ccc(C(=O)Nc2nc(=O)n(C(=O)CC(C)C)s2)cc1`: the “fluorescence change” value was 2.86%.

For the molecule `CN(C)S(=O)(=O)c1cccc(N=C2NN=C(c3ccccc3)CS2)c1`, the “fluorescence change” value is -15.9%.

For `O=C(NCc1cccnc1)C1CCN(S(=O)(=O)c2cccs2)CC1`, the “fluorescence change” value is -5.66%.

Consider `Cc1ccc(N(C)S(=O)(=O)c2nnc(NC(=O)C3CCCCC3)s2)cc1`, for which the “fluorescence change” value is 4.56%.

Consider `CCOC(=O)c1nn(-c2ccccc2)c(=O)c2c(NC(=O)c3ccccc3)scc12`, for which the “fluorescence change” value is 0.942% [at 57.1 µM].

As to `O=C(Nc1cccc(-c2nc3ccccc3o2)c1)c1cc([N+](=O)[O-])ccc1N1CCOCC1`, the “fluorescence change” value was -5.59%.

Turning to `Cc1ccc(C(=O)Nc2nc(=O)n(C(=O)C3CC3)s2)cc1`, the “fluorescence change” value was 12.3%.

With `COC(=O)c1nn(-c2ccc(OC)cc2)c(=O)c2c(N)sc(C)c12`, the “fluorescence change” value was -0.76%.

Regarding `CN(C)c1ccc(N2C(=O)CSC2=S)cc1`, the “fluorescence change” value was -26.9%.

Regarding `Cc1ccc(-c2ccc(/C=N/N=C3/NC(=O)C(CC(=O)O)S3)o2)c([N+](=O)[O-])c1` (stereo not given), the “fluorescence change” value is 4.37%.

For `Nc1nc2cc(S(=O)(=O)NC3=NCCCCC3)ccc2s1`, the “fluorescence change” value is 17.4%.

`Cc1ccc(N2C(=O)SC(Cc3ccccc3)C2=O)cc1` (stereo not given): the “fluorescence change” value was 14.2%.

Take `O=C(Nc1ccccc1)Nc1ccccc1`: the “fluorescence change” value was -10.9%.

As to `COC(=O)c1c(NC(=O)CCCOc2ccc(C(C)(C)C)cc2)sc2c1C(C(=O)OC)CC2` (stereo not given), the “fluorescence change” value is 4.07%.

In the case of `Cn1sc(NC(=O)c2ccccc2)nc1=O`, the “fluorescence change” value was 4.66% [at 57.1 µM].

On to `O=C(Nc1nnc(S(=O)(=O)Nc2ccccc2)s1)C1CCCCC1`, for which the “fluorescence change” value was -18.2%.

For the molecule `O=C(O)CC1S/C(=N/N=C/c2ccc(-c3ccc(Cl)cc3[N+](=O)[O-])o2)NC1=O` (stereo not given), the “fluorescence change” value is 3.16%.

As to `CC(C)(C)c1ccc(NC(=O)N2CCN(c3ccc([N+](=O)[O-])cn3)CC2)cc1`, the “fluorescence change” value is -1.23%.

Turning to `COc1ccc2oc(-c3ccc(NC(=O)c4ccc(N5CCOCC5)c([N+](=O)[O-])c4)cc3)nc2c1`, the “fluorescence change” value is -3.8%.

With `CCOC(=O)c1ccc(-n2nc(C(=O)OCC)c3csc(N)c3c2=O)cc1`, the “fluorescence change” value is -11.1% [at 57.1 µM].

Consider `Cc1ccc(C2=NNC(=Nc3ccc(F)cc3)SC2)cc1`, for which the “fluorescence change” value is -13.1%.

Consider `COC(=O)c1c(NC(=O)CCCOc2ccc(C)cc2)sc2c1C(C(=O)OC)CC2` (stereo not given), for which the “fluorescence change” value was -0.983%.

As for `COC(=O)c1c(NC(=O)C(C)(C)C)sc2c1C(C(=O)OC)CC2` (stereo not given), the “fluorescence change” value is -17%.

On to `CCOC(=O)c1c(N)sc2c1CCOC2`, for which the “fluorescence change” value was 17.4% [at 57.1 µM].

Turning to `CCOC(=O)c1nn(-c2ccccc2)c(=O)c2c(NC(C)=O)scc12`, the “fluorescence change” value was 12.6% [at 57.1 µM].

In the case of `COC(=O)CSc1nc2ccc(NC(=O)CSc3nnnn3Cc3ccccc3)cc2s1`, the “fluorescence change” value was -2.92%.

On to `COc1cccc(/C=C2/SC(=S)N(CC(=O)Nc3nccs3)C2=O)c1`, for which the “fluorescence change” value is -19.7% [at 57.1 µM].
